Results: ChEMBL document CHEMBL3988442, “University of Dundee, Small-Polar-MMV Screening Library” (2021)
About 1,200 (3.2%) of roughly 38,000 compounds showed an effect of 50% or more. The median lay at about -58%. What follows is part of a selection rich in strong results, with near analogues and random picks from the rest.

These molecules were tested on Plasmodium falciparum (assay: Calibr Malaria Delayed Death Assay SOP). Conditions: concentration 4.99e-06 (unit not given; other assays of the set use mol/L).
Assay type: functional, organism-based
Set-up: scale not given: in the data most compounds retested in dose-response had high values

Row | SMILES | Percent Effect
1 | Cc1cnn(CC2CN(Cc3nnc(C4CC4)n3C)CCO2)c1 (stereo unspecified) | -158.8%
2 | O=C(Nc1ccccn1)NC1CCN(c2ccccc2OC(F)F)C1 (stereo unspecified) | 9.794%
3 | COc1nc2c(cc1C(=O)N1CCCCC1c1ccccn1)CCC2 (stereo unspecified) | -121.2%
4 | CC(NCC1CCN(CCO)CC1)c1ccc(OC(F)(F)F)cc1 (stereo unspecified) | 93.49%
5 | CCCN(C)CC1CCN(c2ccc(Br)c(C)n2)C1 (stereo unspecified) | 72.9%
6 | O=C(CN1CCCC1Cn1cncn1)NCC1(c2ccccc2)CC1 (stereo unspecified) | -28.68%
7 | CC1CCCCN1CCNC(=O)c1ccn(-c2ccc(F)cc2)n1 (stereo unspecified) | 33.02%
8 | Cc1c(CN2CC[C@@H](N3CCC(O)CC3)[C@H](O)C2)[nH]c2ccc(F)cc12 | -24.81%
9 | Cc1nc(C)n(CC2CCCN(Cc3ncc(C(C)(C)C)o3)C2)n1 (stereo unspecified) | -87.32%
10 | CC(NC(=O)Cc1ccccc1F)(C(N)=O)c1cccc(Cl)c1 (stereo unspecified) | -10.09%
11 | COc1cccc(CNc2ccc(F)c(Cl)c2)c1O | -125.4%
12 | O=C1CC2(CCN(Cc3ccoc3)CC2)CN1Cc1cc(F)cc(F)c1 | 54.75%
13 | Cc1nccc(-c2cccc(NCC(=O)N3CCOC(C)C3)c2)n1 (stereo unspecified) | -139.7%
14 | CNC(=O)COc1ccc(-c2ccccc2)nc1 | -42.95%
15 | Cc1cc(CN2CCN(C(=O)C(C(C)C)n3cncn3)CC2)no1 (stereo unspecified) | -20.49%
16 | O=C(C1CC(=O)N(c2n[nH]c3cc(Br)ccc23)C1)N1CCOCC1 (stereo unspecified) | -162.5%
17 | COC(=O)c1cccc(C(=O)N2CCN(c3ccc(Cl)cc3)CC2)n1 | -128.8%
18 | CCc1c(C)sc2ncnc(N3C[C@H](O)[C@@H](N4CCCC4)C3)c12 | 60.55%
19 | COc1ccc(C(=O)C2CCCN(Cc3cccc(F)c3)C2)c(OC)c1 (stereo unspecified) | 22.79%
20 | Cc1ccccc1CNCc1cc(Cl)ccc1O | 74.83%
21 | Cc1c(C(C)NC2CCOCC2)cnn1-c1ccc(F)cc1F (stereo unspecified) | -4.766%
22 | CCOc1ccnc(N2CCCN(c3nc(C4CC4)ns3)CC2)n1 | 50.17%

Row | SMILES | Percent Effect
23 | COc1ccc(CCNC(C)c2ccc3[nH]c(=O)[nH]c3c2)cc1OC (stereo unspecified) | -75.57%
24 | CCOc1ccc(-c2c(C#N)c(N)nc3c2COCC3)cn1 | -92.51%
25 | CC(CNC1CCN(c2ccccn2)CC1)Oc1ccc(F)cc1 (stereo unspecified) | 47.69%
26 | COc1ccc(CNC(=O)c2ccc(Cl)cc2F)cc1C(=O)O | -124.3%
27 | OC1(CN2CCCC2)CCCN(Cc2cnc(-c3ccco3)nc2)C1 (stereo unspecified) | -86.93%
28 | N[C@H]1CN(C(=O)c2ccc3[nH]c(CO)nc3c2)C[C@@H]1c1ccccc1 | -84.77%
29 | CN1CCOC(CNCC(=O)NCCC2=CCCCC2)C1 (stereo unspecified) | -80.77%
30 | Nc1ccc(C(=O)N2C[C@@H]3CC[C@H](C2)N(Cc2ccccc2)C3)cn1 | -23.45%
31 | N#Cc1ccc(C2CC(=O)Nc3c2cnn3C2CCCC2)cc1 (stereo unspecified) | 52.33%
32 | CC(C)CN1CCCC1c1ccc(C(=O)Nc2cn(C)nn2)s1 (stereo unspecified) | 51.14%
33 | COc1ccc(-n2ccc(C(=O)NCCN3CCCCC3C)n2)cc1 (stereo unspecified) | -78.7%
34 | Cc1cccc(-c2nc(N)nc3c2CN(C(=O)C2CCCC2)C3C)c1 (stereo unspecified) | 35.57%
35 | O=C(O)C(F)(F)F.O=C(O)C(F)(F)F.O=C(O)C(F)(F)F.c1coc(CN2CCC3(CC2)COCCN(CCN2CCCC2)C3)c1 | -114.4%
36 | COc1ccccc1CCNC(=O)NCC(=O)Nc1cccnc1 | -188.8%
37 | CN1CCC/C1=N\S(=O)(=O)c1ccc(NC(=O)c2ccsc2)cc1 | -6.415%
38 | Cc1cc(N2CCC(c3ncc[nH]3)CC2)nc(N)n1 | -29.26%
39 | CCOC(=O)N1CCc2ccccc2C12CCNCC2.Cl | 52.81%
40 | O=C(O)C(F)(F)F.O=C(O)C(F)(F)F.O=C(O)CN1CCC(F)(F)C2(CCN(c3ccccc3)C2)C1 (stereo unspecified) | 66.58%
41 | Cc1cc(C)n(C2CN(CC(=O)N(C)Cc3ccsc3)C2)n1 | 24.51%
42 | Cc1ccc(-n2cc(CN3CCOCC(CN(C)C)C3)cn2)cc1C (stereo unspecified) | 38.47%
43 | CSCc1cc(F)ccc1CNCc1ccncc1 | -80.12%
44 | CN1CCN(S(=O)(=O)NCC2COc3ccccc3C2)CC1 (stereo unspecified) | -15.69%

Row | SMILES | Percent Effect
45 | CC[C@H]1CN2CC[C@H]1C[C@@H]2CNCc1ccc(N(C)C)cc1 | 62.75%
46 | COCC1CC2(CCN(C(=O)c3ccccc3C)CC2)CN1C(C)C.O=C(O)C(F)(F)F (stereo unspecified) | -58.35%
47 | CCN(C(=O)COC)C(c1ccc(Cl)cc1)c1ccccn1 (stereo unspecified) | -96.63%
48 | Cc1ncccc1C(=O)Nc1cccc(OCC(F)F)n1 | -105.7%
49 | Cc1cc(=O)[nH]c(=O)n1COCc1ccccc1 | -164.1%
50 | Cc1nc(NC(=O)NCCCN2CCC(C(N)=O)CC2)sc1C | -93.87%
51 | Cc1nn(C)c(Oc2ccc(Cl)cc2)c1CN1CCC(CN)C1 (stereo unspecified) | 92.45%
52 | Cc1ccc(C(F)(F)F)cc1NC(=O)C1CCCN1 (stereo unspecified) | -141.5%
53 | O=S1(=O)CCC(CNS(=O)(=O)N2CCc3ccccc3C2)C1 (stereo unspecified) | -112.5%
54 | O=C(c1cnn[nH]1)N(CCCO)Cc1cccnc1 | -126.7%
55 | COCCN1CCC(CNCc2c[nH]nc2C(C)(C)C)CC1 | -136.4%
56 | O=C(O)C1CCN(C(=O)Cn2ccc3c(Cl)cccc32)CC1 | -74.89%
57 | COCCN1CCN(CCCS(C)(=O)=O)CC1C (stereo unspecified) | -45.99%
58 | O=C(CCn1ccc2ccc(Br)cc21)/N=c1\[nH]nc(C2CCCO2)s1 (stereo unspecified) | -91.4%
59 | Cc1nnn2c1COC(CNC(=O)c1cccn1C)C2 (stereo unspecified) | -28%
60 | COCCC(=O)N1CCC2(CC1)CC(c1ccccc1)CN(C)C2 (stereo unspecified) | -5.324%
61 | Cc1cnc(N(C)Cc2cnc3ccccc3n2)nc1N(C)C | -4.617%
62 | CN1[C@H](CN2CCCC2)C[C@@H]2CN(Cc3ccoc3)CC[C@@H]21.O=C(O)C(F)(F)F.O=C(O)C(F)(F)F.O=C(O)C(F)(F)F | 57.43%
63 | COCCCNC(=O)c1c[nH]c2ccc(OC)cc12 | -47.08%
64 | Cc1noc(C)c1CCC(=O)N1CCCCC1CNS(C)(=O)=O (stereo unspecified) | -22.15%
65 | COc1ccccc1N1CCN(C(=O)CCc2nncn2C)C(C)C1 (stereo unspecified) | -70.09%
66 | O=C(c1cc(Cl)ccc1OC1CCN(C2CCCC2)CC1)N1CC(O)C1 | -105.7%
